Measured values taken from PubChem BioAssay AID1159580 (chemical genetic matrix, 2015).
The whole screen tested about 5,500 compounds, of which about 2,000 (36%) were called active. Inconclusive results (about 18%) are left out. Cut-off read from the data, not from the text of the source: active = normalized growth mostly below about 0.91 (no sharp cut-off); inconclusive = no clear call, values can overlap the other calls; inactive = mostly above about 0.92. Some of the results follow.

Experiment: chemical genetic growth profiling, strain panel (AID 1159580);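 note: tested at 20 µM; growth read once vehicle control cultures reached saturation at 30 °C; 1 = growth at the plate median or of vehicle wells; lower values mean less growth of the strain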
Conditions: growth OD

Measured: normalized growth

CC(C)=CCC/C(C)=C/CO
inactive: S. cerevisiae deletion strains, locus YJR075W, strain HOC1, hits give low values 1.01 | S. cerevisiae deletion strains, locus YKL009W, strain mrt4, hits give low values 0.918 | S. cerevisiae deletion strains, locus YKL068W, hits give low values 0.993 | S. cerevisiae deletion strains, locus YKL085W, strain MDH1 (second series), hits give low values 0.98 | S. cerevisiae deletion strains, locus YKL085W, strain MDH1, hits give low values 0.98 | S. cerevisiae deletion strains, locus YKL160W, strain elf1, hits give low values 1.01 | S. cerevisiae deletion strains, locus YKL190W, strain CNB1, hits give low values 1.01 | S. cerevisiae deletion strains, locus YKR001C, strain vps1, hits give low values 0.99 | S. cerevisiae deletion strains, locus YKR026C, strain gcn3, hits give low values 0.985 | S. cerevisiae deletion strains, locus YKR091W, strain srl3, hits give low values 0.986 | S. cerevisiae deletion strains, locus YLL001W, strain dnm1, hits give low values 0.994 | S. cerevisiae deletion strains, locus YLL026W, hits give low values 0.998 | S. cerevisiae deletion strains, locus YLL041C, strain sdh2, hits give low values 0.98 | S. cerevisiae deletion strains, locus YLR027C, strain aat2, hits give low values 0.996 | S. cerevisiae deletion strains, locus YLR039C, strain RIC1, hits give low values 1.01 | S. cerevisiae deletion strains, locus YLR058C, strain SHM2, hits give low values 1.01 | S. cerevisiae deletion strains, locus YLR102C, strain apc9, hits give low values 0.991 | S. cerevisiae deletion strains, locus YLR113W, strain HOG1, hits give low values 0.984 | S. cerevisiae deletion strains, locus YLR221C, strain rsa3, hits give low values 0.947 | S. cerevisiae deletion strains, locus YLR258W, strain gsy2, hits give low values 1 | S. cerevisiae deletion strains, locus YLR262C, strain YPT6 (second series), hits give low values 0.978 | S. cerevisiae deletion strains, locus YLR262C, strain YPT6, hits give low values 1.03 | S. cerevisiae deletion strains, locus YLR268W, strain sec22, hits give low values 0.966 | S. cerevisiae deletion strains, locus YLR320W, strain mms22, hits give low values 0.96 | S. cerevisiae deletion strains, locus YLR330W, strain CHS5, hits give low values 1.01 | S. cerevisiae deletion strains, locus YLR342W, strain FKS1 (second series), hits give low values 1.04 | S. cerevisiae deletion strains, locus YLR342W, strain FKS1, hits give low values 0.974 | S. cerevisiae deletion strains, locus YLR357W, strain rsc2, hits give low values 0.986 | S. cerevisiae deletion strains, locus YLR370C, strain arc18, hits give low values 0.983 | S. cerevisiae deletion strains, locus YLR371W, strain rom2, hits give low values 0.985 | S. cerevisiae deletion strains, locus YLR384C, strain iki3, hits give low values 0.981 | S. cerevisiae deletion strains, locus YLR418C, strain cdc73, hits give low values 0.975 | S. cerevisiae deletion strains, locus YML016C, strain PPZ1, hits give low values 1.02 | S. cerevisiae deletion strains, locus YML032C, strain rad52, hits give low values 0.991 | S. cerevisiae deletion strains, locus YML120C, strain ndi1, hits give low values 1.01 | S. cerevisiae deletion strains, locus YML124C, strain tub3, hits give low values 0.991 | S. cerevisiae deletion strains, locus YMR058W, strain fet3, hits give low values 0.972 | S. cerevisiae deletion strains, locus YMR078C, strain ctf18, hits give low values 0.98 | S. cerevisiae deletion strains, locus YMR125W, strain sto1, hits give low values 1.01 | S. cerevisiae deletion strains, locus YMR129W, hits give low values 0.994 | S. cerevisiae deletion strains, locus YMR205C, strain PFK2, hits give low values 1.01 | S. cerevisiae deletion strains, locus YMR223W, strain ubp8, hits give low values 1.01 | S. cerevisiae deletion strains, locus YMR231W, strain pep5, hits give low values 0.983 | S. cerevisiae deletion strains, locus YMR263W, strain SAP30, hits give low values 1.02 | S. cerevisiae deletion strains, locus YMR307W, strain GAS1, hits give low values 1.01 | S. cerevisiae deletion strains, locus YNL067W, strain RPL9B, hits give low values 1.01 | S. cerevisiae deletion strains, locus YNL071W, strain lat1, hits give low values 0.988 | S. cerevisiae deletion strains, locus YNL128W, strain TEP1, hits give low values 1.01 | S. cerevisiae deletion strains, locus YNL153C, strain GIM3, hits give low values 0.998 | S. cerevisiae deletion strains, locus YNL183C, strain NPR1, hits give low values 0.991 | S. cerevisiae deletion strains, locus YNL209W, strain ssb2, hits give low values 0.99 | S. cerevisiae deletion strains, locus YNL233W, strain BNI4, hits give low values 1.01 | S. cerevisiae deletion strains, locus YNL248C, strain rpa49, hits give low values 0.969 | S. cerevisiae deletion strains, locus YNL250W, strain rad50, hits give low values 0.992 | S. cerevisiae deletion strains, locus YNL271C, strain bni1, hits give low values 0.975 | S. cerevisiae deletion strains, locus YNL298W, strain CLA4, hits give low values 0.991 | S. cerevisiae deletion strains, locus YNL307C, strain MCK1, hits give low values 1 | S. cerevisiae deletion strains, locus YNL322C, strain KRE1 (second series), hits give low values 0.984 | S. cerevisiae deletion strains, locus YNL322C, strain KRE1, hits give low values 1.01 | S. cerevisiae deletion strains, locus YNR049C, strain mso1, hits give low values 0.984 | S. cerevisiae deletion strains, locus YNR052C, strain pop2, hits give low values 0.987 | S. cerevisiae deletion strains, locus YOL006C, strain TOP1, hits give low values 0.999 | S. cerevisiae deletion strains, locus YOL012C, strain htz1 0.813 | S. cerevisiae deletion strains, locus YOL147C, strain pex11, hits give low values 0.996 | S. cerevisiae deletion strains, locus YOR001W, strain rrp6, hits give low values 0.923 | S. cerevisiae deletion strains, locus YOR061W, strain CKA2, hits give low values 1.02 | S. cerevisiae deletion strains, locus YOR069W, strain VPS5, hits give low values 1.01 | S. cerevisiae deletion strains, locus YOR070C, strain gyp1, hits give low values 0.987 | S. cerevisiae deletion strains, locus YOR080W, strain dia2, hits give low values 0.987 | S. cerevisiae deletion strains, locus YOR083W, strain WHI5, hits give low values 1.02 | S. cerevisiae deletion strains, locus YOR106W, strain vam3, hits give low values 1.02 | S. cerevisiae deletion strains, locus YOR136W, strain idh2, hits give low values 0.994 | S. cerevisiae deletion strains, locus YOR144C, strain elg1, hits give low values 0.994 | S. cerevisiae deletion strains, locus YOR184W, strain ser1, hits give low values 0.949 | S. cerevisiae deletion strains, locus YOR231W, strain MKK1, hits give low values 0.983 | S. cerevisiae deletion strains, locus YOR265W, strain rbl2, hits give low values 0.989 | S. cerevisiae deletion strains, locus YOR270C, strain vph1, hits give low values 0.953 | S. cerevisiae deletion strains, locus YOR290C, strain snf2, hits give low values 1 | S. cerevisiae deletion strains, locus YOR316C, strain cot1, hits give low values 0.992 | S. cerevisiae deletion strains, locus YPL051W, strain arl3, hits give low values 0.996 | S. cerevisiae deletion strains, locus YPL055C, strain LGE1, hits give low values 1.04 | S. cerevisiae deletion strains, locus YPL078C, strain atp4, hits give low values 1.01 | S. cerevisiae deletion strains, locus YPL106C, strain sse1, hits give low values 0.977 | S. cerevisiae deletion strains, locus YPL240C, strain hsp82, hits give low values 0.99 | S. cerevisiae deletion strains, locus YPL241C, strain CIN2, hits give low values 1 | S. cerevisiae deletion strains, locus YPL256C, strain CLN2, hits give low values 1.05 | S. cerevisiae deletion strains, locus YPR119W, strain clb2, hits give low values 0.991 | S. cerevisiae deletion strains, locus YPR141C, strain kar3, hits give low values 0.991 | S. cerevisiae deletion strains, locus YPR163C, strain tif3, hits give low values 0.987 | S. cerevisiae deletion strains, locus YPR167C, strain met16, hits give low values 0.995 | S. cerevisiae deletion strains, strain wtn01, hits give low values 0.987 | S. cerevisiae strains, strain wild type, hits give low values 1.02
